Screening data deposited in PubChem BioAssay by Buhrlage Lab, Dana-Farber Cancer Institute and Novartis Institutes for BioMedical Research (Cambridge, Mass).
USP17 inh – blocks human USP17 ubiquitin-rhodamine cleavage | A8MUK1 | purified USP17, Ub-rhodamine cleavage fluorescence, 3 h | inhibition, % at 50 µM | 47,000 compounds, 6.5% hits | AID 1645855
USP7 block – inhibitors of human USP7 deubiquitinase | Q93009 | purified USP7, Ub-rhodamine cleavage fluorescence | inhibition, % at 20 µM | 47,000 compounds, 0.3% hits
USP8 inh – blocks human USP8 ubiquitin-rhodamine cleavage; 47,000 compounds, 4.2% hits; purified USP8, Ub-rhodamine cleavage fluorescence, 30 min; P40818; inhibition, % at 20 µM
USP10 block – blocks human USP10 ubiquitin-rhodamine cleavage | inhibition, % at 20 µM | AID 1645856 | 47,000 compounds, 1.1% hits | purified USP10, Ub-rhodamine fluorescence, 60 min | Q14694
OTUD3 block – human OTUD3 deubiquitinase inhibition. Q5T2D3. purified OTUD3, Ub-rhodamine fluorescence, 2 h. inhibition, % at 25 µM. 47,000 compounds, 0.7% hits. AID 1645858
UCHL1 block – blocks human UCHL1 ubiquitin-rhodamine cleavage | P09936 | 47,000 compounds, 0.2% hits | purified UCHL1, Ub-rhodamine cleavage fluorescence | inhibition, % at 20 µM | AID 1645859
Of the large screens only hits and unclear results are named; the others gave an inactive call. In the library only some 9.2% were active in any assay of this set; here they are far more common. Cut-off read from the data, not from the text of the source: active = inhibition above about 30%; inactive = the rest.

CCCCN1CC(C(=O)Nc2ccc(C(=O)Nc3ccc([N+](=O)[O-])cc3C)cc2)CC1=O (configuration not stated)	none
CC(C)c1ccc(CNC(=O)c2nc3ccccc3[nH]2)cc1	USP17 inh 49.5
Cc1cc(=O)oc2cc(NC(=O)c3ccc(-n4cnnn4)cc3)ccc12	USP17 inh 43.6, USP8 inh 36.0
O=C(Cc1ccccc1F)Nc1nc2ccccc2[nH]1	none
O=C(NCc1cccs1)C(NS(=O)(=O)c1cccc2nsnc12)c1ccccc1 (configuration not stated)	none
CCN1CCN(c2cc(C)c3cc(NC(=O)c4ccco4)ccc3n2)CC1	USP8 inh 47.5
Cc1ccc(NC(=O)CCc2nc(-c3cccnc3)no2)cc1C	none
COc1cccc2[nH]c3c(N4CCCC4)ncnc3c12	none
Cc1ccc(Cn2nnc3c(=O)n(Cc4nc(-c5ccc(C)cc5)no4)cnc32)cc1	USP17 inh 34
c1cncc(CNc2ncnc3c2sc2nc(N4CCOCC4)c4c(c23)CCC4)c1	USP17 inh 31.6
CN(C)S(=O)(=O)c1ccc(C(=O)Oc2ccc(-c3ccc(C#N)cc3)cc2)cc1	none
CC(C)N1CCc2c(sc(NC(=O)CSc3ccc(F)cc3)c2C(N)=O)C1	none
CCCc1nc2c(c(=O)n1CC(=O)NCC1CCCO1)CCN(Cc1ccccc1)C2 (configuration not stated)	none
COc1ccc(NS(=O)(=O)c2ccc3c(c2)NC(=O)CC(C)S3)cc1Cl (configuration not stated)	none
O=C(Nc1cccc(-n2cnnn2)c1)C1CCCCN1S(=O)(=O)c1ccccc1 (configuration not stated)	none
N#Cc1ccccc1OCc1csc(-c2ccc(F)cc2)n1	none
O=C(Cn1cc(SCc2ccccc2Cl)c2ccccc21)N1CCCC1	USP17 inh 32.0
COc1ccc2nc(NC(=O)C(CC(C)C)NS(=O)(=O)c3ccc4c(c3)CCN4C(C)=O)sc2c1 (configuration not stated)	USP17 inh 74
CC1CCc2c(sc(NC(=O)c3cccc(S(C)(=O)=O)c3)c2C(N)=O)C1 (configuration not stated)	USP8 inh 75.4
O=C(c1nnn(Cc2ccc(Cl)cc2)c1-n1cccc1)N1CCCC1	none
Cc1cc(Nc2ccc(C)c(Cl)c2)n2nc(-c3ccco3)nc2n1	USP8 inh 35.2
COc1ccc(-c2nc(CNC(=O)c3ccccc3C)cs2)cc1	USP7 block 57.1
CN1C(=O)OC[C@@H]2CCN(CC3CCOCC3)C[C@H]21	none
O=C(Nc1ccc(-n2nnc(C(=O)N3CCCC3)n2)cc1)c1cccc(Cl)c1	none
COCCNC(=O)c1cc(-c2csc(-c3cnccn3)n2)n2ccccc12	none
CCOC(=O)c1cc(NC(=O)c2sc3ccccc3c2Cl)ccc1N1CCOCC1	none
COCCN1CC2(CCN(C(=O)c3ccn[nH]3)CC2)COc2ccccc2S1(=O)=O	none
CC(NC(=O)c1ccccc1)c1nc2ccccc2[nH]1 (configuration not stated)	none
COc1ccc(N(C(=O)CCCC(=O)Nc2ccccn2)C(C(=O)NC2CCCCC2)c2ccc(Cl)cc2)c(OC)c1 (configuration not stated)	none
Cc1cccc(OCc2nnc(SCC(=O)Nc3cccc(F)c3C)o2)c1	none
O=C(Cc1ccccc1)c1c[nH]c(C(=O)NCc2ccncc2)c1	none
Cc1ccc(-c2nnc(NC(=O)C3CCCCC3)o2)c(C)c1	USP17 inh 37.8 (no result: USP7 block)
COc1ccc(/C=C/C(=O)Nc2ccc(Cl)c(-c3nc4ncccc4o3)c2)cc1	USP8 inh 58
COc1ccc(-c2cn3ccc4cc(OC)c(OC)cc4c3c2-c2ccc(OC)c(OC)c2)cc1	USP8 inh 30.8
O=C(CSc1ncccc1C(=O)Nc1ccnn1Cc1cccnc1)Nc1ccc2c(c1)OCO2	USP8 inh 45.0
N#Cc1ccc(-c2ccc(OCC(=O)Nc3ccc4c(c3)CCC4)cc2)cc1	USP8 inh 36, OTUD3 block 42
Cc1ccccc1NC(=O)COc1coc(CN2CCc3ccccc3C2)cc1=O	none
Cc1ccc(-c2ncc(C(=O)N3CCCC(C)C3)c(-c3ccncc3)n2)cc1 (configuration not stated)	none
O=C(NCc1ccn[nH]1)N1CCCCCC1c1ccncc1 (configuration not stated)	none
COc1ccccc1NC(=O)COc1cc(C)nc(-c2ccc(C)cc2)n1	USP17 inh 56.2
Cc1nn(-c2ccc(Cl)cc2)c2[nH]c(=O)c(CNCCc3ccccc3)cc12	USP8 inh 78.3
CC(C)=CCC/C(C)=C/COc1ccc(/C=C2\C(=O)N(O)[C@@H](C)C(=O)N2O)cc1	USP10 block 38.2
N#Cc1ccc(NC(=O)C2CC(=O)Nc3ccccc32)cc1 (configuration not stated)	none
CCc1nc2sc3c(SCC(=O)NCc4ccccc4)ncnc3c2c2c1COC(C)(C)C2	none
CCOc1ccccc1CNC(=O)C1CCCN(C(=O)c2[nH]c(C)cc2C)C1 (configuration not stated)	none (no result: USP17 inh)
COc1ccc(-c2nc(CNC(=O)Cc3ccc(Cl)cc3)cs2)cc1	USP17 inh 35.5
COc1cc(Cl)cc(CNC(C)C(=O)O)c1O (configuration not stated)	USP8 inh 66
Cc1ccc(S(=O)(=O)c2nnn3c2nc(NCc2ccc(F)cc2)c2ccccc23)cc1C	USP8 inh 51.0
O=C(NCCc1ccccc1F)c1ccc(N2C(=O)CCS2(=O)=O)cc1	none
COc1ccc(Cl)cc1NC(=O)C1[C@@H]2C(=O)N(Cc3ccc4c(c3)OCO4)C(=O)[C@@H]2[C@H]2c3ccccc3C=CN12 (some centres not stated)	USP8 inh 72
COC(=O)CCCNC(=O)C1c2ccccc2C(=O)N(Cc2ccccc2)C12CCCC2 (configuration not stated)	USP8 inh 45.2
CC1CCCN(C(=O)c2ccc(-n3cccn3)nc2)C1 (configuration not stated)	none
O=c1oc2ccccc2cc1-c1nc(-c2ccc(Oc3ccccc3)cc2)cs1	USP17 inh 42, USP7 block 70, USP8 inh 53
COc1ccc(NC(=O)c2ccc(-c3nc4ccccc4s3)o2)cc1S(=O)(=O)N1CCOCC1	none
O=C(Nc1ccc2c(c1)OCCO2)c1ccc(N2CCCC2=O)cc1	USP17 inh 35 (no result: USP7 block)
